Results filed as inconclusive are left out. Unmarked numbers belong to inactive results. Active and inactive are the calls of the source. The call rests on the fitted dose curve; in most records, active means well fitted cell-killing curve with a large enough effect; inconclusive means small, poorly fitted or top-dose-only effect; inactive means flat fitted curve, though single readings scatter. Starred links: 1 amine or outer side, 2 acyl side, 3 side chain; linkers in the order of their positions; H or OH if unused. Positions of bridges follow the written chain, without caps; N, C: chain ends. Non-standard residues stand in square brackets, D forms with d. Residues, ends and D or L forms follow the SMILES beside them. Chains are numbered I, II in the order given. Actinocin(9to1) = Cc1c2oc3c(C)ccc(C(=O)[*:1])c3nc-2c(C(=O)[*:2])c(N)c1=O; NMeV = CN[CH](C(=O)O)C(C)C; Sar = CNCC(=O)O
Test: qHTS of pediatric cancer cell lines to identify multiple opportunities for drug repurposing: Primary screen for TC32 cells (AID 1347089); further: nearly all actives have a fitted effect of over 60% in size
Details: TC32 Ewing sarcoma viability, CellTiter-Glo luminescence, 48 h; series mostly up to 45.8 µM; activity change, negative = cytotoxic: at the top concentration
Method in brief: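 Luminescent CellTiter-Glo read-out of metabolically active TC32 cells after 48 h compound exposure. Primary: MIPE 11-point, 0.78 nM–46 µM; NPC 8-point, 0.59 nM–46 µM. Confirmatory: 11-point dilutions.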
On the % scale 0 is the no-effect control and ±100 the full control effect; potency means the concentration at half of the fitted maximal effect.

| SMILES | activity change, negative = cytotoxic | Potency |
| --- | --- | --- |
| CCCCCCCCCCCCCCCC(=O)OC[C@@H](NC(=O)C(Cl)Cl)[C@H](O)c1ccc([N+](=O)[O-])cc1 | 13.6% |  |
| Cn1cc(C[C@@H](N)C(=O)O)c2ccccc21 | 1.91% [at 16 µM] |  |
| Cc1cc(-c2nnc3n2CCCCC3)c(C)n1-c1ccccc1 | 14.7% |  |
| O=[N+]([O-])c1cn2c(n1)OC[C@@H](OCc1ccc(OC(F)(F)F)cc1)C2 | -12.8% |  |
| N[C@H]1CN(c2c(F)cc3c(=O)c(C(=O)O)cn(C4C[C@@H]4F)c3c2Cl)CC12CC2 (stereo not given in full) | 3.78% |  |
| C=CC1=C(C(=O)O)N2C(=O)[C@@H](NC(=O)C(=NO)c3csc(N)n3)[C@H]2SC1 | 6.45% |  |
| C[C@@H](Cc1cc2c(c(C(N)=O)c1)N(CCCO)CC2)NCCOc1ccccc1OCC(F)(F)F | 3.25% |  |
| C[C@H]1COc2c(N3CCN(C)CC3)c(F)cc3c(=O)c(C(=O)O)cn1c23 | 4.15% |  |
| C=CCNC1=C2C[C@@H](C)C[C@H](OC)[C@@H](O)[C@@H](C)C=C(C)[C@H](OC(N)=O)[C@@H](OC)C=CC=C(C)C(=O)NC(=CC1=O)C2=O |  | 1.17 µM (active) |
| CCNC(=O)c1cc2c(-c3cc(OCCN4CCCC4)c(Cl)cc3Cl)nc(N)nc2s1 |  | 3.7 µM (active) |
| COC(=O)[C@H](CCCN=C(N)N)NS(=O)(=O)c1ccc(C)cc1 | 12.6% |  |
| CCCNS(=O)(=O)Nc1ncnc(OCCOc2ncc(Br)cn2)c1-c1ccc(Br)cc1 | 8.47% |  |
| Cn1cc(C=CC(=O)c2cccc(F)c2)cc1C=CC(=O)NO | 9.51% |  |
| C[C@@H]1CC[C@@]2(OC1)OC1CC3C4CC=C5CC(O)CCC5(C)C4CCC3(C)C1[C@@H]2C (stereo not given in full) | 20.9% |  |
| CCN1CCN(C(=O)N[C@H](C(=O)N[C@@H]2C(=O)N3C(C(=O)O)=C(CSc4nnnn4C)CS[C@@H]23)c2ccc(O)cc2)C(=O)C1=O | 13.6% [at 9.17 µM] |  |
| Cn1c(Nc2ccc(C(F)(F)F)cc2)nc2cc(Oc3ccnc(-c4ncc(C(F)(F)F)[nH]4)c3)ccc21 |  | 16.5 µM (active) |
| CC(C)(O)[C@H]1CC[C@@](C)([C@H]2[C@@H](O)C[C@@]3(C)[C@@H]4C[C@H](O[C@@H]5O[C@H](CO)[C@@H](O)[C@H](O)[C@@H]5O)[C@H]5C(C)(C)[C@@H](O[C@@H]6OC[C@@H](O)[C@H](O)[C@@H]6O)CC[C@@]56C[C@@]46CC[C@]23C)O1 | 5.1% |  |
| CC(=O)O[C@H]1C[C@@H]2CC[C@H]3[C@H]4C[C@H]([N+]5(C)CCCCC5)[C@@H](OC(C)=O)[C@@]4(C)CC[C@@H]3[C@@]2(C)C[C@H]1[N+]1(C)CCCCC1 | 6.41% |  |
| O=C1c2c(O)cccc2[C@@H]([C@@H]2O[C@H](CO)[C@@H](O)[C@H](O)[C@H]2O)c2cc(CO)cc(O)c21 | 3.69% |  |
| Nc1nc(=O)n([C@H]2C[C@H](O)[C@@H](CO)O2)cc1F |  | 0.829 µM (active) |
| O=C(O)CCCCC(CCSCc1ccccc1)SCc1ccccc1 (stereo not given) | 6.16% |  |
| OCCNC1CCCc2c1[nH]c1ccc(-c3ccccc3)cc21 (stereo not given) | -6.89% |  |
| C=C1C(=O)O[C@H]2[C@@H]1CCC(C)=CCC[C@@]1(C)O[C@@H]21 |  | 23.4 µM (active) |
| CC(C)(O)Cn1c(NC(=O)c2ccc(-c3cn[nH]c3)s2)nc2cc(CN3CCOCC3)ccc21 |  | 8.29 µM (active) |
| CC[C@H](CC[C@@H](C)[C@H]1CC[C@H]2[C@@H]3CC=C4C[C@@H](O)CC[C@]4(C)[C@@H]3CC[C@]12C)C(C)C | 1.65% |  |
| Nc1ccc(C(=O)Nc2cccc(-c3nc(N4CCOCC4)c4oc5ncccc5c4n3)c2)cn1 | -13.9% |  |
| CC(=O)OCC(=O)[C@@]12N=C(C)O[C@H]1C[C@H]1[C@@H]3CCC4=CC(=O)C=C[C@]4(C)[C@@H]3[C@@H](O)C[C@@]12C | 15.3% |  |
| COC(=O)[C@@H]1[C@H]2C[C@@H]3c4[nH]c5ccccc5c4CCN3C[C@@H]2CC[C@@H]1O | 20% |  |
| Cc1c2oc3c(C)ccc(C(=O)NC4C(=O)NC(C(C)C)C(=O)N5CCCC5C(=O)N(C)CC(=O)N(C)C(C(C)C)C(=O)OC4C)c3nc-2c(C(=O)NC2C(=O)NC(C(C)C)C(=O)N3CCCC3C(=O)N(C)CC(=O)N(C)C(C(C)C)C(=O)OC2C)c(N)c1=O (stereo not given) (I: TVP[Sar][NMeV] / II: TVP[Sar][NMeV]; ester I:1-I:C, II:1-II:C; linker I:N-II:N via Actinocin(9to1); configuration not given here) |  | 0.523 µM (active) |
| C[C@H]1C[C@H]2[C@@H]3CCC4=CC(=O)C=C[C@]4(C)[C@@H]3C(=O)C[C@]2(C)[C@@]1(O)C(=O)CO | 6.42% |  |

— PubChem BioAssay (NCATS)
